The record followed here is PubChem BioAssay (Tox21).

Each structure is given as a SMILES string. Several values for one entry are separate records, joined by “and”; a condition that tells them apart may be missing. Equal values may be shown once. Inconclusive results are not listed. Where a structure was tested more than once in an assay, its records may differ in their call. Activity calls are given as the source filed them. Unless noted, calls come from the whole dose curve; as a rule, active = well fitted curve in the direction sought with a large enough effect in the repeat runs; inconclusive = weak or mixed curves; inactive = no such curve, though single readings can be large; an effect the other way counts as inactive or inconclusive.

Assay [1] is described as follows: qHTS assay to identify small molecule antagonists of the androgen receptor (AR) signaling pathway using the MDA cell line in the presence of 0.5 nM R1881 - cell viability counter screen (AID 1259242). Note: nearly all actives have a fitted effect of over 45% in size. Note: potency is the fitted concentration of half-maximal effect. The essentials:
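Live-cell protease activity was measured by CellTiter-Fluor fluorescence after 30 min. Before that, MDA-kb2 MMTV-luciferase cells had 16 hr at 37C without CO2, exposed to test compounds and 0.5 nM R1881 final.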

The nature of assay [2]: qHTS assay to identify small molecule HDAC inhibitors (AID 1259364). Note: top concentration of the series differs between compounds; nearly all actives have a fitted effect of over 45% in size. The essentials:
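Luminescence read after 30 min room-temperature HDAC-Glo incubation measures cellular class I/II HDAC activity. Compounds were applied for 2 hr at 37 C to HCT-116 wild-type cells seeded the day before.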
(In general: Quantitative high-throughput screening tests each substance at several concentrations.)

Assay [3] is described as follows: qHTS assay to identify small molecule HDAC inhibitors - cell viability counter screen (AID 1259365). Note: series mostly up to about 92 µM; nearly all actives have a fitted effect of over 50% in size. The essentials:
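Luminescence from CellTiter-Glo, developed 30min at room temperature, reports viability of wild-type HCT-116 cells treated 2hr with compounds at 37 C and 5% CO2 after overnight plating.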

Assay [4] can be described thus: qHTS assay to identify small molecule agonists of the sonic hedgehog signaling (Shh) pathway - cell viability counter screen (AID 1259366). Note: nearly all actives have a fitted effect of over 50% in size. Note: potency is the fitted concentration of half-maximal effect. The essentials:
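Cytotoxicity counter screen run in the same wells as the Shh reporter assay. NIH/3T3 cells carrying a Gli1 response element–driven luciferase were treated with DMSO-dissolved compounds for 24hr, and live-cell protease activity was measured with CellTiter-Fluor.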

A short description of assay [5]: qHTS assay to identify small molecule antagonists of the sonic hedgehog signaling (Shh) pathway - cell viability counter screen (AID 1259367). Note: nearly all actives have a fitted effect of over 55% in size. Note: potency is the fitted concentration of half-maximal effect. An outline of the steps: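 CellTiter-Fluor signal in conditioned medium-stimulated 3T3 Gli1-Luc cells, 23 hr compound exposure, 37C.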
Assay [6] is described as follows: qHTS assay to identify small molecule agonists of the sonic hedgehog signaling (Shh) pathway (AID 1259368; calls by dose curve;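 note: NIH/3T3-derived 3T3Gli1-Luc cells carrying a stable Gli1-driven firefly luciferase reporter; series mostly up to about 92 µM; nearly all actives have a fitted effect of over 15% in size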). The essentials: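 Luminescence was read after 30 min at room temperature with luciferase reagent. Before that, 3T3Gli1-Luc cells (NIH/3T3 clone, stable Gli1-Luc reporter; 2,000/well) were exposed to compounds for 24 hr at 37C, 5% CO2, compounds being added 4 hr post-plating.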

Assay [7] in a line: qHTS assay to identify small molecule antagonists of the sonic hedgehog signaling (Shh) pathway (AID 1259369; calls by dose curve; note: nearly all actives have a fitted effect of over 45% in size; note: potency is the fitted concentration of half-maximal effect). An outline of the steps: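 Antagonist mode: compound added to 3T3 Gli1-Luc cells followed by conditioned-medium stimulation, 24 h at 37 C, 5% CO2. Inhibition taken as loss of Gli1-driven luciferase luminescence.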
A short description of assay [8]: qHTS assay to identify small molecule phospholipidosis (PLD) inducers (AID 1259344; active = well fitted curve in the direction sought with a large enough effect; an effect the other way counts as inactive or inconclusive). The essentials:
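Accumulated phospholipid, stained red by LipidTOX during 24 h compound treatment of HepG2 cells at 37 C, is quantified from images as pit number and intensity, normalised per cell using Hoechst-stained nuclei.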

The target in assay [9] is Estrogen receptor (Homo sapiens) (UniProt P03372). Description: qHTS assay to identify small molecule antagonists of the estrogen receptor alpha (ER-alpha) signaling pathway using the BG1 cell line in the presence of 0.1 nM 17-beta-estradiol (AID 1259244). Note: nearly all actives have a fitted effect of over 50% in size. Note: potency is the fitted concentration of half-maximal effect. The essentials:
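Luciferase luminescence (ONE-Glo, 30 min at room temperature) was read after 22 hr at 37C exposure to compounds plus 17beta-estradiol at 0.1 nM final. Cells were VM7Luc4E2 with endogenous ER-alpha and an ERE-driven luciferase, pre-cultured 5 days in hormone-depleted medium.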

Chain of Estrogen receptor (Homo sapiens) (P03372 whole entry, looked up): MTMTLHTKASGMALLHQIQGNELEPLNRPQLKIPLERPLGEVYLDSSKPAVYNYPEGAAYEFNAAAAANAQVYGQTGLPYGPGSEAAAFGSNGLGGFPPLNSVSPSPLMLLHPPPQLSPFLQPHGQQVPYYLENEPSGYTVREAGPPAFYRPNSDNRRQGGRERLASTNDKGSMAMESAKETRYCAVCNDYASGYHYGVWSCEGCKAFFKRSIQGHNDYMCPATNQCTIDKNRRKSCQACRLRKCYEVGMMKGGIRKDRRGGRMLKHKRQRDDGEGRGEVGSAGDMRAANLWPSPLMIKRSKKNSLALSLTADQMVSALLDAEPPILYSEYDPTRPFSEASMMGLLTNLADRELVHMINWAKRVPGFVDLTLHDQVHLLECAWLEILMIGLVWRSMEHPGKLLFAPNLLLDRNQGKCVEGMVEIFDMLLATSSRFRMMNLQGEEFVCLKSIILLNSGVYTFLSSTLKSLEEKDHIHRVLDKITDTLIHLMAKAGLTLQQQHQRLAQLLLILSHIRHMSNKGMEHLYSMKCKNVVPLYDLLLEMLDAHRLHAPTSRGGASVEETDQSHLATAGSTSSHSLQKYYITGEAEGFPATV

With `Cc1ccccc1CCl`, the Potency entry in [1], in [2], in assay [3], in assay [4], in assay [5] and in [6] was “inactive” each time. Also, the Potency entry in [7] was “inactive”.

Regarding `CC(C)(CCl)C(=O)Cl`, the Potency result in [1], in assay [2], in [3], in assay [4] and in assay [6] was “inactive” each time. For the same compound, the Potency in assay [5] and in [7] was 12.2 µM (active) each time.

As for `CCCC(Cn1cncn1)c1ccc(Cl)cc1Cl` (stereo not given), the Potency entry in assay [1], in assay [2], in [3], in [4], in [5] and in assay [6] was “inactive” in each case. Besides, the Potency in assay [7] is 17.2 µM (active).

`O=C(O)C1(c2ccc3c(c2)OC[C@H](Cc2ccc(-c4ccccc4)cc2)[C@H]3O)CCCC1`: the Potency result in assay [1], in assay [2], in assay [3], in assay [4], in [5] and in assay [6] was “inactive” in each case.

Take `C=COC(C)=O`: the Potency result in assay [1], in [2], in assay [3], in assay [4], in assay [5] and in assay [6] was “inactive” in each case. Further, the Potency result in assay [7] was “inactive”.

As for `CCC(COC(=O)c1cc(OC)c(OC)c(OC)c1)(c1ccccc1)N(C)C` (stereo not given), the Potency result in assay [1], in assay [2], in assay [4] and in assay [5] was “inactive” each time. Moreover, the result in assay [8] was inactive.

In the case of `CCn1cc[n+](C)c1`, the Potency entry in assay [1], in assay [2], in assay [3], in assay [4], in assay [5] and in assay [6] was “inactive” throughout. Moreover, in assay [7], the Potency entry is “inactive and 19.3 µM (active) and 38.8 µM (active)”.

As for `C[C@@H]1CC[C@H]2[C@@H](C)C(=O)O[C@@H]3O[C@@]4(C)CC[C@@H]1[C@]32OO4`, the Potency entry in assay [1], in assay [2], in [3], in [4], in assay [5] and in [6] was “inactive” in each case. Moreover, in assay [7], the Potency entry is “inactive”. The compound was called inactive in assay [8].

In the case of `O=C(O)C(F)(F)C(F)(F)C(F)(F)C(F)(F)C(F)(F)C(F)(F)C(F)(F)C(F)(F)C(F)(F)C(F)(F)F`, the Potency result in assay [1], in assay [2], in assay [3], in assay [4], in assay [5] and in assay [6] was “inactive” in each case. For the same compound, the Potency entry in assay [7] was “inactive”.

`BrCC(Br)C1CCC(Br)C(Br)C1` (stereo not given): the Potency entry in assay [1], in assay [2], in assay [3], in [4], in assay [5] and in assay [6] was “inactive” throughout. Moreover, the Potency result in [7] was “inactive”.

As for `C#CCOC(C(=O)OCCN(C)C)(c1ccccc1)c1ccccc1`, the Potency result in assay [1], in assay [2], in assay [3], in assay [4], in assay [5] and in assay [7] was “inactive” each time. For the same compound, the call in assay [8] was inactive.

Turning to `C/C=C/C=O`, the Potency entry in [1], in assay [2], in assay [3], in assay [4], in assay [5] and in [6] was “inactive” in each case. In addition, in assay [7], the Potency entry is “inactive”.

As for `CC(=O)c1cc2c(cc1C)C(C)(C)C(C)CC2(C)C` (stereo not given), the Potency result in assay [1], in [2], in [3], in assay [4], in assay [5] and in assay [6] was “inactive” each time. Moreover, the Potency entry in assay [7] was “inactive”.

On to `C=CC(=O)OC`, for which the Potency entry in [1], in assay [2], in assay [3], in assay [4], in assay [5] and in [7] was “inactive” each time.

On to `N#Cc1cc(I)c(O)c(I)c1`, for which the Potency entry in assay [2], in [3] and in [5] was “inactive” throughout. The Potency in [7] is 24.3 µM (active).

As for `O=S(=O)(O)C(F)(F)C(F)(F)C(F)(F)C(F)(F)F`, the Potency result in assay [1], in assay [2], in assay [3], in [4] and in [5] was “inactive” throughout. Moreover, the Potency in assay [7] was 57.8 µM (active).

`COP(=S)(OC)Oc1ccc([N+](=O)[O-])cc1Cl`: the Potency result in assay [9], in assay [3] and in assay [7] was “inactive” throughout.

Regarding `CS/C(C)=N/OC(=O)N(C)SN(C)C(=O)O/N=C(\C)SC`, the Potency result in assay [9], in [2], in [3], in assay [5] and in [6] was “inactive” each time. Besides, the Potency in assay [4] was 54.5 µM (active).

`Cc1ccc(-c2c(Cl)nc(C#N)n2S(=O)(=O)N(C)C)cc1`: the Potency in assay [9] was 43.2 µM (active); in assay [7], 7.69 µM (active). The Potency result in assay [3] is “inactive”.

As to `O=C(N[C@H](c1ccccc1)[C@@H]1CN2CCC1CC2)c1c(Cl)ccc(C(F)(F)F)c1Cl`, the Potency result in [2], in assay [3] and in assay [6] was “inactive” each time. Besides, the results for the Potency in [4], in [5] and in [7] were 39.2 µM (active), 43.9 µM (active) and 13.9 µM (active), respectively.

As to `CCCCc1c(C)nc(NCC)nc1OS(=O)(=O)N(C)C`, the Potency entry in assay [1], in [2], in assay [3] and in assay [6] was “inactive” throughout. The Potency in assay [4] was 30.6 µM (active); in [7], 61.1 µM (active).

In the case of `COP(=S)(OC)Oc1cc(Cl)c(I)cc1Cl`, the Potency entry in assay [1], in assay [2], in assay [3] and in assay [4] was “inactive” throughout. The Potency in [7] was 38.6 µM (active).

Turning to `O=[Se]=O`, the Potency in [1] is 12.1 µM (active). Besides, the Potency result in assay [2], in [4], in assay [5], in assay [6] and in assay [7] was “inactive” each time.
